Source: ChEMBL document CHEMBL1157539, “Thousands of chemical starting points for antimalarial lead identification” (Nature, 2010)

Tests used:
Assay type in all cases: functional
Plasmodium falciparum [1] = assay: GSK_TCMDC: Inhibition of Plasmodium falciparum 3D7 in whole red blood cells, using parasite LDH activity as an index of growth. Test compounds present at 2uM
Plasmodium falciparum [2] = assay: GSK_TCMDC: Inhibition of Plasmodium falciparum Dd2 in whole red blood cells, using parasite LDH activity as an index of growth. Test compounds present at 2uM
HepG2 = assay: GSK_TCMDC: Percent inhibition of human HepG2 cell line. Test compounds present at 10uM.

Row | SMILES | Inhibition (Plasmodium falciparum [1]) | Inhibition (Plasmodium falciparum [2]) | Inhibition (HepG2)
1 | CCCCN(CCCC)CCCCNc1c2ccccc2nc2ccccc12.Cl | 100% | 100% | 36%
2 | Cl.O=c1cc(NCCCNC2CCOc3c(I)cc(Cl)cc32)[nH]c2ccccc12 (configuration not stated) | 96% | 48% | 0%
3 | Cc1cc(-c2ccc(NC(=O)c3coc4ccc(N5CC(C)N(C)C(C)C5)cc34)cc2C)cc(C)n1.Cl (configuration not stated) | 94% | 62% | 13%
4 | CC(=O)Oc1ccc(C(=O)Oc2ccccc2C#CC#N)cc1OC(C)=O | 93% | 61% | 23%
5 | N#Cc1ccc(N(CCOC(=O)c2ccccc2)Cc2ccccc2C(F)(F)F)cc1C(F)(F)F | 92% | 67% | 6%
6 | Nc1ncc(-c2ccsc2)c2ccc(-c3ccc4cn[nH]c4c3)cc12 | 95% | 41% | 18%
7 | CN1CCC(N2CCC(Oc3cccc(C(=O)NCCCC4CCCC4)c3)CC2)CC1 | 100% | 48% | 41%
8 | N=C(NCc1ccc(O)cc1)Nc1nc(-c2ccc(OCCCn3ccnc3)cc2)cs1 | 100% | 89% | 13%
9 | COc1ccc2nccc(N3CCC(O)(CCNCc4ccc5c(n4)NC(=O)CS5)CC3)c2n1.Cl | 99% | 21% | 10%
10 | Nc1nc(N)c2c(ccc3[nH]ccc32)n1 | 88% | 0% | 58%
11 | CC(=O)Nc1ccc(C(=O)Nc2ccc(-c3cccc(-c4nc5cc(C(F)(F)F)ccc5[nH]4)c3)cc2)cn1 | 100% | 98% | 29%
12 | O=C1C(=Cc2cc(Cc3ccccc3)ccc2O)SC(=S)N1Cc1ccccc1 | 98% | 53% | 16%
13 | Cc1cc(NC(=O)NCCN2CCC(NC(=O)c3ccc(Cl)cc3)CC2)c2ccccc2n1 | 90% | 54% | 0%
14 | COc1ccc(NC(=O)NC2CCN(c3ccnc4cc(Cl)ccc34)CC2)cc1.O=C(O)C(F)(F)F | 83% | 64% | 5%
15 | COc1ccc(NC(=O)Nc2cccc(-c3cccc(-c4nc5cccc(C)c5[nH]4)c3)c2)cc1 | 100% | 43% | 0%
16 | Cc1cc(N(C)C2CCN(C)C2)nc(Nc2ccccc2Cl)n1 (configuration not stated) | 100% | 84% | 1%
17 | Cc1ccc(C(=O)NC2CC2)cc1-c1ccc2c(cnn2S(=O)(=O)c2ccc(F)cc2)c1 | 93% | 69% | 7%
18 | COc1ccccc1CNC(=O)c1cc(OC)c(OC)cc1NC(=O)c1cccs1 | 88% | 71% | 12%
19 | CC(C)Cn1ncc2c3c(N)nc(N)nc3ccc21 | 94% | 73% | 63%
20 | c1ccc2[nH]c(CN(Cc3nc4ccccc4[nH]3)Cc3nc4ccccc4[nH]3)nc2c1 | 81% | 86% | 39%
21 | Cc1ccc(NS(=O)(=O)c2cccs2)cc1-c1cccc(C(=O)Nc2ccc(F)cc2)c1 | 99% | 100% | 38%
22 | Cc1ccc(CNC(=O)[C@H](CCCN)Nc2nc(NCC3CCCCC3)ncc2C)cc1.O=C(O)C(F)(F)F | 92% | 5% | 1%
23 | CC1CN(c2cnn(Cc3ccc(NC(=O)Nc4ccc(-c5ccccc5)cc4)cc3)c(=O)c2Cl)CC(C)N1.O=C(O)C(F)(F)F (configuration not stated) | 100% | 46% | 82%
24 | Cc1nc(Nc2cc(Cl)ccc2O)nc(Nc2cc(Cl)ccc2O)c1[N+](=O)[O-] | 98% | 83% | 0%
25 | Cc1cc2c(cc1C(F)(F)F)N(C(=O)Nc1cc(OCCN(C(C)C)C(C)C)cc(C(F)(F)F)c1)CC2.Cl | 100% | 86% | 42%
26 | Cl.Oc1ccc(Cc2ccccc2)cc1CNC1CCCCC1 | 96% | 98% | 30%
27 | O=C1c2ccccc2C(=O)N1c1ccc(S(=O)(=O)N2CCOCC2)cc1 | 94% | 0% | 0%
28 | CC1(C)CCC(C)(C)c2c1ccc(C1CCN(CCCCNC(=O)c3ccc(-c4ccc(C#N)cc4)cc3)CC1)c2OCC(N)=O | 100% | 100% | 99%
29 | COc1ccc(CNc2nc(NCCc3ccccc3)c3cc(OC)c(OC)cc3n2)cc1OC | 100% | 100% | 48%
